Compound activity deposited in PubChem BioAssay by Bradner/Qi Labs at DFCI.
This is one part of a sample in which hits are shown more often than they occur.
CBX7 inh: CBX7 chromodomain binding inhibitors, primary screen, biochemical, AlphaScreen | 66,000 tested, 1.1% active | Chromobox protein homolog 7 (Homo sapiens), O95931 | AID 1224903, 2016 | AlphaScreen His6-CBX7 / biotin-H3K27me3 peptide binding; hits give low values | normalised signal (fraction of DMSO) (concentration not given with the values); in the data active = normalised signal below about 0.5
Target sequence (O95931 whole entry, looked up): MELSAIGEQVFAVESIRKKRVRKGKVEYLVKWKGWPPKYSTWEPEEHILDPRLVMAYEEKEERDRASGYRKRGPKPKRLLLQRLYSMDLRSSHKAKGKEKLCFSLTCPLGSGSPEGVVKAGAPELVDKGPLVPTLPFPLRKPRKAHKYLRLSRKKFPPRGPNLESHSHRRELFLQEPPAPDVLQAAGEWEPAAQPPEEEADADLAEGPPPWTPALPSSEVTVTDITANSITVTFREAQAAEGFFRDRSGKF
* marks the source's active call; other numbers are inactive results.

SMILES | CBX7 inh
Cc1cccc(NC(=O)CSc2nccn2-c2ccccc2)c1C | 0.773
CCC(C)NC(=O)CC(C(=O)N1CCc2ccccc21)n1ccnc1 (stereo unspecified) | 1
Cc1nc2ccc(S(=O)(=O)N(C)CC(=O)Nc3cccnc3)cc2s1 | 1.18
CCOc1ccc2nc(N3CCC(C(=O)Nc4ccc(C)cc4C)CC3)sc2c1 | 1.06
COc1ccccc1NCc1ccccc1NS(=O)(=O)c1ccc(C)cc1 | 0.898
O=S(=O)(Nc1nc2ccccc2nc1N1CCc2ccccc2C1)c1ccc(Br)cc1 | 0.403*
CC1CCc2oc3ccc(NS(=O)(=O)c4cccs4)cc3c2C1 (stereo unspecified) | 0.643
CCOC(=O)c1[nH]c2ccc(OCc3ccccc3)cc2c1C | 1.1
CC1CCN(CCCNC(=O)CCc2nc(-c3ccccc3F)no2)CC1 | 0.974
CCC(C(=O)Nc1nnc(-c2ccccc2F)s1)c1ccccc1 (stereo unspecified) | 1.09
Nc1ccc2nc(SCC(=O)NCCOc3ccccc3)sc2c1 | 0.929
Cc1noc(C(=O)Nc2sc3c(c2C(N)=O)CCCC3)c1Cl | 1.02
CCOC(=O)c1cccc(NC(=O)Cc2c(C(=O)O)[nH]c3ccccc23)c1 | 1.03
COc1ccc(Nc2nc(-c3ccc(Br)cc3)cs2)cc1 | 0.898
CCc1cc(-c2[nH]ncc2-c2ccc3c(c2)OCCO3)c(O)cc1O | 0.686
COc1ccc(CCNc2oc(COc3cccc(C)c3)nc2C#N)cc1OC | 0.462*
Brc1ccc(-c2nc(-c3ccccc3)c(-c3ccc(Oc4ccccc4)cc3)[nH]2)cc1 | 0.757
COc1ccc(NCC(O)Cn2c(C)c(C)c3ccccc32)cc1 (stereo unspecified) | 0.558
O=C(O)c1c[nH]c2ccc(S(=O)(=O)N3CCCCC3c3cccnc3)cc2c1=O (stereo unspecified) | 0.4*
CN(C)CCCN1C(=O)CCn2c(-c3ccccc3)c(-c3ccccc3)c3cccc1c32 | 0.491*
Cc1nnc(NC(=O)c2ccc(S(=O)(=O)N3CCCCC3)cc2)o1 | 0.021*
O=C(Nc1ccccc1-c1nc2ccccc2[nH]1)c1cccc(Br)c1 | 1.14
CCC1(C(O)(C#CCN(CCO)C(C)C)c2ccccc2)CCCC1 (stereo unspecified) | 1.11
CC(C)c1ccc(NS(=O)(=O)c2ccc3[nH]cc(C(=O)NC(C)c4ccccc4)c(=O)c3c2)cc1 (stereo unspecified) | 0.62
CCCCCCc1cc(-c2[nH]ncc2-c2ccc(Br)cc2)c(O)cc1OC | 0.583
SMILES | CBX7 inh
Cc1ccccc1N1C(=O)c2ccccc2C1Nc1ccc(Br)cc1F (stereo unspecified) | 0.968
Brc1ccc2[nH]c3c(c2c1)CCCC3NCc1ccccc1 (stereo unspecified) | 1.03
CCN(CCCNC(=O)C1CC(=O)N(CCc2ccccc2)C1)c1cccc(C)c1 (stereo unspecified) | 0.991
COc1cc(-c2nc(-c3ccccc3)c(-c3ccccc3)[nH]2)ccc1O | 1.07
c1cncc(-c2nc3ccccn3c2Nc2ccc3c(c2)OCCO3)c1 | 0.896
CCOc1ccc(S(=O)(=O)NCCc2c(C)[nH]c3ccc(C)cc23)cc1 | 0.965
COCCCNc1cc(C)nc2c(-c3ccc(Cl)cc3)c(C)nn12 | 1.35
Nc1nonc1C(=O)N1CCCCCC1 | 0.812
Cc1nc(N)sc1-c1csc(Nc2ccc(Cl)cc2)n1 | 0.383*
CC(=O)Nc1nc(C)c(-c2csc(Nc3ccccc3)n2)s1 | 0.508
COc1cccc(NC2c3ccccc3C(=O)N2Cc2ccccc2)c1 (stereo unspecified) | 0.908
O=C1Nc2ccccc2Oc2cc([N+](=O)[O-])cc(Oc3cccc(Cl)c3)c21 | 0.371*
COc1ccc(C(=O)c2oc3ccccc3c2NC(=O)COc2cc(C)cc(C)c2)cc1 | 1.28
O=C1C2=C(Nc3ccccc3SC2c2ccco2)c2ccccc21 (stereo unspecified) | 0.39*
CCN1CCCC1CNC(=O)c1cn(CC)c2nc(C)ccc2c1=O (stereo unspecified) | 1.06
COc1cc(Nc2nc(-c3ccc(Cl)cc3)cs2)c(OC)cc1Cl | 1.03
O=C(CN1C(=O)CSc2ccc(S(=O)(=O)N3CCCCC3)cc21)NCc1ccc(F)cc1 | 0.962
COc1cc(C(=O)Nc2ccccn2)cc(OC)c1OC | 1.08
O=S(=O)(Nc1nc2ccccc2nc1Nc1cccc(C(F)(F)F)c1)c1ccccc1 | 0.844
Oc1ccc(-c2[nH]c(-c3cccc(Cl)c3)nc2-c2ccccc2)cc1 | 0.412*
COc1ccc(Nc2nc(-c3sc(NC(C)=O)nc3C)cs2)cc1 | 0.74
CCn1c(C(=O)N2CCC(C(=O)NCCCN(C)C3CCCCC3)CC2)cc2sccc21 | 1.08
COc1ccc(NC(=O)[C@H](CCS(C)(=O)=O)N2Cc3ccccc3C2=O)cc1OC | 1.04
Cc1ccc(-c2noc(CN3CCN(c4ccc(F)cc4)CC3)n2)cc1 | 0.99
Cc1ccc(NC(=O)c2cc3c(n(-c4ccc(C)cc4)c2=O)CC(C)(C)CC3=O)cc1 | 1.33
SMILES | CBX7 inh
Cc1cccc2nc(-c3ccc(Cl)cc3)c(Nc3ccc4c(c3)OCO4)n12 | 0.677
NS(=O)(=O)c1ccc(CNC2CC(=O)N(c3cccc(Br)c3)C2=O)cc1 (stereo unspecified) | 0.949
COc1cccc(NC2c3ccccc3C(=O)N2c2cccnc2)c1 (stereo unspecified) | 0.997
COc1ccc(-c2noc(N(C)CC(=O)Nc3cc(C)on3)n2)cc1 | 0*
Cc1onc(-c2c(F)cccc2Cl)c1C(=O)Nc1ccccc1 | 1
CCOC(=O)c1ccc(NC(=O)CCNS(=O)(=O)c2ccc3c(c2)CCC(=O)N3)cc1 | 0.986
Cc1ccc(-c2nc3ccccn3c2Nc2ccc3c(c2)OCO3)cc1 | 0.35*
CCOc1cc([N+](=O)[O-])cc2c1C(=O)Nc1ccccc1O2 | 0.877
Cc1ccn2c(NC3CCCC3)c(-c3ccncc3)nc2c1 | 0.98
CCN(CCCNS(=O)(=O)c1ccc2c(c1)CCN2C(=O)C1CC1)c1cccc(C)c1 | 0.753
Cc1[nH]c2ccc(-c3nnc(SCCO)n3-c3ccc(Br)cc3)cc2c1C | 0.455*
CC(C)Cc1ccc(-c2csc(Nc3ccc(F)cc3)n2)cc1 | 0.795
CCCCN(CCCNC(=O)C1CC(=O)N(CCc2ccccc2)C1)c1ccccc1 (stereo unspecified) | 0.498*
Cc1ccc(-c2nc3ncccn3c2NC2CCCCC2)cc1 | 0.975
Cc1ccc(Cl)cc1NC1c2ncccc2C(=O)N1Cc1ccc(F)cc1 (stereo unspecified) | 0.862
CCCn1cnc2cc(NCc3ccc(Br)cc3)ccc21 | 0.326*
COc1ccc(C(=O)CC2(O)C(=O)N(Cc3ccccc3)c3ccccc32)cc1 (stereo unspecified) | 0.994
CCCCc1ccc(Nc2nc(-n3nc(C)cc3C)nc(C)c2CC)cc1 | 0.792
O=C(CCCCn1c(=O)[nH]c2ccccc2c1=O)N1CCN(Cc2ccc3c(c2)OCO3)CC1 | 0.998
Cc1cc(C)n(-c2nc3ccccc3nc2Nc2ccc(N3CCCCC3)cc2)n1 | 0.42*
O=C(CNc1ccccc1-c1nc2ccccc2[nH]c1=O)NCc1ccc(F)cc1 | 0.907
Cc1ccccc1C1CC(c2ccc(F)cc2)Nc2ncnn21 (stereo unspecified) | 0.812
CC1NC(=O)NC1CCCCCC(=O)OCC(=O)c1ccccc1 (stereo unspecified) | 0.159*
Fc1ccc(-c2nc(-c3ccccc3)c(-c3cccs3)[nH]2)cc1 | 0.702
Cn1cnc(S(=O)(=O)NCc2ccccc2)c1 | 1.01
